The structures appear in SMILES notation. The campaign covered roughly 340,000 compounds. About 2,100 (0.62%) were called active. Not all results are given here. Potency and affinity values are given separately. Values without a mark were called inactive.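 The calls were made as follows: active = first-screen hits whose inhibition reached a set limit at any dose in the follow-up dose series; inconclusive = inhibition above the set first-screen limit but never retested; inactive = the rest.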

Chain of Rac GTPase-activating protein 1 (Homo sapiens) (Q9H0H5 whole entry, looked up): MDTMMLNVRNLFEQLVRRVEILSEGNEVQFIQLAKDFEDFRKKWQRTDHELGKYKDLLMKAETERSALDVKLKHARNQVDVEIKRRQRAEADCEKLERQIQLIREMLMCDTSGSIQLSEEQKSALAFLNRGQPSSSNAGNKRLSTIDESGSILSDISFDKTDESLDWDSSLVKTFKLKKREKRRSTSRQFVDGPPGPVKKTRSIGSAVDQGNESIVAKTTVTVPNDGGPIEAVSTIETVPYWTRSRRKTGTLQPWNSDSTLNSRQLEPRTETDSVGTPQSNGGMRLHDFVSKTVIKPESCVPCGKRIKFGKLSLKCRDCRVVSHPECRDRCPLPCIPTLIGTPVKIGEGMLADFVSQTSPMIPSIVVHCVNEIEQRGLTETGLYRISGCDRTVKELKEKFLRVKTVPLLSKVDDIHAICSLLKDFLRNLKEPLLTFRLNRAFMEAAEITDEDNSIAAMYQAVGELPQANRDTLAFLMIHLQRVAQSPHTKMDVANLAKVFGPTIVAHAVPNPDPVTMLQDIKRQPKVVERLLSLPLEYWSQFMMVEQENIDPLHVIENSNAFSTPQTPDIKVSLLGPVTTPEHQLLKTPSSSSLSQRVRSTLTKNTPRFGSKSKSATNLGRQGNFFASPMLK

The assay addresses Rac GTPase-activating protein 1 (Homo sapiens) (UniProt Q9H0H5). The assay can be described thus: MgcRacGAP GTPase-activating activity inhibitors, confirmation, biochemical, ADP Hunter fluorescence, primary and confirmatory (AID 624330).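 Also: fluorescence reports GDP produced by GAP-driven GTP hydrolysis.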 The settings on record: MgcRacGAP-stimulated Rac1 GTP hydrolysis, at 30 µM, stronger effect = higher value, GST-tagged Rac1 F28L mutant substrate.
For orientation: inhibition means the relative decrease from the control value, in per cent. As for `Cc1cc2ncn(S(=O)(=O)c3ccc(S(=O)(=O)N4CCCCCC4)cc3)c2cc1C`, the inhibition was -3.86%.
To `Cn1c(SCC(=O)Nc2ccccc2Cl)nnc1C1CC1` belongs 2.31%; to `COc1ccc([N+](=O)[O-])cc1NS(=O)(=O)c1cc(C(=O)O)ccc1OC`, -0.88%; to `C=CCn1c(C)cc(C(=O)COC(=O)C2CC(=O)N(CCc3ccc(OC)c(OC)c3)C2)c1C` (stereo not drawn), 2.85%.
In the case of `COc1ccc(C=O)cc1COc1ccc(Cl)cc1[N+](=O)[O-]`, the inhibition is 0.45%.
Next, `CCCCOc1ccc(C(CC(=O)NC)C(=O)O)cc1` (stereo not drawn): 1.11%; `O=C(Nc1ccc(-c2ccccc2)cc1)c1ccccc1`: 10.2%.
As for `Cc1ccc(NC(=O)C2=C(O)c3ccccc3N(C)S2(=O)=O)cc1`, the inhibition is 10.1%.
Next, `Cc1ccc(NC(=O)c2ccccc2)cc1`: 8.58%; `CN1c2ccccc2C(O)=C(C(=O)Nc2ccccc2)S1(=O)=O`: 5.83%; `Cc1onc(-c2c(F)cccc2Cl)c1C(=O)N=C(N)N1CCCC1`: 4.34%.
Next, `CCOC(=O)C1CCCCN1C(=O)c1oc2c(Cl)cc(C)cc2c1C` (stereo not drawn): -3.11%; `CCCCN(C)C(=O)Cc1c(OC)ccc2cc(Br)ccc12`: 10.7%.
`COc1ccc(/C=N/n2cncn2)cc1Cn1nc(C)c([N+](=O)[O-])c1C`: the inhibition was 6.36%.
Next, `COc1ccc(CN2CCN(C(c3ccc(F)cc3)c3ccc(F)cc3)CC2)c(OC)c1OC`: 6.11%; `Cc1ccc(SCCN2CCN(CCc3ccccc3)CCC2=O)cc1`: 12%; `Cc1ccc(SCCN2CCN(C)CC2)cc1`: -7.97%.
Regarding `CCOc1ccccc1N1CCN(Cc2ccc(OC)c(OC)c2OC)CC1`, the inhibition is 13.8%.
To `COc1ccc(-n2c(SCC(=O)Nc3ccc(Br)cc3)nc(O)cc2=O)cc1` belongs 10.3%.
To `O=C(c1ccncc1)N1CCN(C2CCCCC2)CC1` belongs 19.7%; to `c1ccc(CN2CCC(N3CCN(Cc4ccc5c(c4)OCO5)CC3)CC2)cc1`, 13.3%.
Next, `O=C(c1ccc(F)cc1)N1CCCC(N2CCN(Cc3ccc4c(c3)OCO4)CC2)C1` (stereo not drawn): 8.04%; `OCCC1CN(Cc2ccncc2)CCN1C1CCCC1` (stereo not drawn): 5.79%; `COCCNC(=O)CC(c1ccccc1)c1ccccc1`: 10.4%.
`CCOc1ccc(CN(C)C(=O)CN2C(=O)NC3(CCCc4ccccc43)C2=O)cc1` (stereo not drawn): the inhibition was 13%.
Next, `CC(C)(C)NC(=O)C(c1ccccn1)N(C(=O)c1csnn1)C1CCCC1` (stereo not drawn): 0.77%; `O=C(COc1ccc(C(=O)Nc2ccc(Cl)cc2)cc1)NCc1ccccc1`: 8.5%.
To `Cc1cc(/C=C2/NC(=O)N(Cc3ccccc3F)C2=O)c(C)n1-c1ccccn1` belongs 4.33%; to `COc1ccc(N(C)S(=O)(=O)c2cccc(C(=O)NCC(c3cccs3)N(C)C)c2)cc1` (stereo not drawn), 5.09%; to `Cc1cc(C)nc(NC(=O)/C=C/c2ccccc2Cl)c1`, 9.19%.
To `Cc1cc(C)nc(NC(=O)/C=C/c2ccccc2Cl)n1` belongs 6.5%; to `CC(C)NC(=S)N/N=C/c1ccc(N2CCOCC2)cc1`, 0.94%; to `CCOC(=O)N/N=C\c1ccc(C)s1`, 3.68%.
Consider `C(=N\n1cnnc1)/c1ccc(N2CCOCC2)s1`, for which the inhibition was 10.2%.
`CC(C)(C)OC(=O)N/N=C/c1ccc(N2CCOCC2)s1`: the inhibition is 25.5%.
Next, `O=C(N/N=C/c1ccc(N2CCOCC2)s1)c1ccccc1Br`: 10%.
Consider `O=C(O)c1cc(N/N=C/c2ccc(N3CCOCC3)s2)ccc1Cl`, for which the inhibition is 25.9%.
To `Clc1cccc(N/N=C/c2ccc(N3CCOCC3)cc2)c1` belongs 0.9%; to `C(=N\N(c1ccccc1)c1ccccc1)/c1ccc(N2CCOCC2)s1`, 15.3%; to `Cc1ccccc1S(=O)(=O)N(C)C[C@@H]1OCc2ccccc2-c2c(n(C)c3ccccc23)C(=O)N([C@H](C)CO)C[C@@H]1C`, 14.2%.
In the case of `COc1ccc(Cl)cc1C(=O)NNC(=O)c1n[nH]c2ccccc12`, the inhibition was 4.94%.
In the case of `Cc1ccc(S(=O)(=O)/N=C(\Nc2cc(C)on2)c2ccc(Cl)cc2)cc1`, the inhibition is 8.35%.
On to `Cc1cn2c(-c3ccc(Cl)cc3)nnc2s1`, for which the inhibition was -3.08%.
As for `O=C(NCc1cccnc1)C(=O)NCC1OCCCN1S(=O)(=O)c1ccc(Cl)cc1` (stereo not drawn), the inhibition was 1.54%.
`Cc1cc(=O)cc(C)n1-c1ccc2c(c1)nc(C)n2-c1ccccc1`: the inhibition was 2.42%.
Next, `Cc1ccc(S(=O)(=O)N2CCN(C(=O)Cc3ccc4c(c3)OCCO4)CC2)cc1C`: 6.6%.
To `CCCCc1ccc(NC(=S)NCCc2ccc(F)cc2)cc1` belongs -17.2%; to `CCOc1ccc(-n2c(-c3ccco3)nc3c(cnn3-c3ccc(C)cc3)c2=O)cc1`, 2.66%; to `O=C(CN(Cc1ccco1)S(=O)(=O)c1ccccc1)N/N=C/c1ccccc1C(=O)O`, 8.11%.
Next, `COc1ccc(/C=N/NC(=O)CN(Cc2ccccc2)S(=O)(=O)c2ccc3c(c2)OCCO3)cc1`: 7.2%; `Cc1ccc(/C=N/NC(=O)CN(Cc2ccccc2)S(=O)(=O)c2ccc3c(c2)OCCO3)cc1`: 2.63%.
Regarding `O=C(CN(Cc1ccco1)S(=O)(=O)c1ccccc1)N/N=C/c1cccc(O)c1`, the inhibition is 8.45%.
As to `CN(C)CCCN=Cc1c(-c2ccccc2)[nH]n(-c2nc3ccccc3s2)c1=O`, the inhibition is 20.7%.
Next, `O=C(NCc1ccc2c(c1)OCO2)Nc1cccc(Cl)c1`: 11.9%.
To `COc1ccc(-c2nc3c(Br)c(N)c(Br)cc3o2)cc1` belongs -0.217%.
To `O=C(Oc1ccc2ccc(O)cc2c1)c1ccccc1Cl` belongs 18.6%; to `Clc1ccc2nc3ccccc3cc2c1`, 2.87%; to `Nc1ccc2cc3ccccc3cc2c1`, 17.6%.
Turning to `Nc1cccc(O)c1`, the inhibition was 18.5%.
Next, `CCc1ccc(NC(=O)CSc2nc3ccccc3nc2N2CCCCC2)cc1`: 6.49%.
Take `Oc1ccc(/C=N/n2cnn(Cc3ccccc3Cl)c2=S)c(O)c1`: the inhibition was 8.66%.
Next, `O=C(Cc1ccc(Cl)cc1)c1ccc(O)cc1`: 9.32%.
Next, `O=C(Cc1ccc(Cl)cc1)NNc1c(F)c(F)cc(F)c1F`: 5.43%; `O=C(Cc1c(F)cccc1Cl)c1ccc(O)cc1O`: -1.08%; `CCN1C(=O)C(C(=O)c2ccccc2)SC1=S` (stereo not drawn): 2.79%.
As for `CSc1ncnc2c1ncn2CCCN1CCN(Cc2cccc3ccccc23)CC1`, the inhibition is 18.8%.
With `CC(=O)Nc1ccc(C(=O)OCC(=O)c2ccc(C)c([N+](=O)[O-])c2)cc1`, the inhibition is -0.02%.
Next, `O=C(Oc1ccccc1C(=O)Nc1ccccc1)c1ccc(Br)c([N+](=O)[O-])c1`: 14.5%.
Take `O=C(c1ccc2snnc2c1)N1CCSCC1`: the inhibition was 12.5%.
Next, `COc1cc(/C=N/S(=O)(=O)c2ccccc2)cc(OC)c1O`: 9.73%; `COc1ccc(/C=N/N(c2ccccc2)c2ccccc2)cc1O`: 10.2%; `COc1cc(/C=N/N(c2ccccc2)c2ccccc2)ccc1O`: 21%.
To `CN(/N=C/c1cc(Br)cc(Br)c1O)c1ccccc1` belongs 5.13%; to `COc1ccc(OC)c(/C=N/N(C)c2ccccc2)c1`, 19.4%; to `CCOc1ccc(/C=N/N(C)c2ccccc2)cc1OC`, 8.29%.
Next, `Cc1ccc(C(=O)N2CC=C(c3ccccc3)CC2)s1`: -2.79%; `CCCCN(C(=O)Nc1ccc(Cl)cc1)C1CCN(C(C)=O)CC1`: 12.3%; `Cc1cc(NC(=O)c2ccc([N+](=O)[O-])cc2Cl)ccc1NC(=O)c1ccco1`: 5.16%.
`Cc1cccc(N=Cc2ccccc2O)c1C`: the inhibition is 6.78%.
For the compound `Cc1ccc(N=Cc2cccc(O)c2O)c(C)c1`, the inhibition was 27.7%.
Next, `Cc1ccccc1N=Cc1cccc(O)c1O`: 12.1%; `Oc1ccccc1C=Nc1cccc2ccccc12`: 12.9%.
As for `C=CCc1cccc(/C=N/c2ncccc2O)c1O`, the inhibition was 15.7%.
Next, `C=CCc1cccc(C=Nc2ccc(Br)cc2)c1O`: 2.02%; `COc1ccc(COCC(O)CN2CCC(CN3C(=O)c4cccc5cccc(c45)C3=O)CC2)cc1OC` (stereo not drawn): 5.74%.
Consider `O=C(c1cc(=O)c2ccccc2o1)N1CCCc2ccccc21`, for which the inhibition is 4.48%.
For the compound `O=C(O)CCCC(=O)Nc1nc2n(n1)C(c1ccc(F)cc1)CC(c1ccc(Cl)cc1)N2` (stereo not drawn), the inhibition was -3.19%.
Turning to `Brc1ccc(CSc2nccn2-c2ccccc2)cc1`, the inhibition is -2.52%.
To `CCOc1ccc(-c2nnc(-c3ccccc3)n2-c2ccccc2)cc1` belongs 1.23%.
Next, `CCOc1ccc(S(=O)(=O)NCCC(=O)OCC(=O)N2CC(=O)Nc3ccccc32)cc1`: 2.23%; `CCN(CC)S(=O)(=O)c1ccc(Cl)c(NC(=O)COC(=O)c2cc(-c3ccccc3Cl)nc3ccccc23)c1`: 5.1%; `CC(C)N(Cc1nccn1C)C(=O)c1ccc2oc(CCCc3ccccc3)nc2c1`: -4.5%.
Next, `COc1ccc(NC(=O)Nc2ccc(OC)cc2)cc1`: 4.31%; `COc1ccc(NC(=S)c2ccc(N(C)C)cc2)cc1`: 6.87%; `Cc1oc(-c2ccccc2)cc1C(=O)Nc1ccccc1`: 19.3%.
For `COc1cc(OC)c(C(=O)Nc2ccncc2)cc1OC`, the inhibition was 6.31%.
Next, `COc1cc(C(=O)Nc2ccc(N(C)C)cc2)c([N+](=O)[O-])cc1OC`: 19.1%; `COc1ccc(NC(=O)c2cc(-c3ccccc3)oc2C)cc1`: 8.42%.

Source of the values: PubChem BioAssay AID624330 (Southern Research Specialized Biocontainment Screening …, 2012).
